Bioassay records (PubChem BioAssay)
MPTP inh: inhibitors of mitochondrial permeability transition pore. isolated mouse mitochondria, Ca2+ swelling absorbance, 30 min. inhibition, % at 10 µM. hit rate 1.4% among 360,000. AID 602449;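 active means inhibition of 50% or more, scaled per plate between neutral and stimulator controls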;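 further: 0% = DMSO wells given calcium and 100% = 1 mM EGTA wells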
FAS TE block: inhibitors of human fatty acid synthase thioesterase domain; P49327; recombinant FAS-TE, OMFH fluorogenic substrate, fluorescence endpoint; inhibition, % at 15 µM; hit rate 0.67% among 360,000; AID 602261;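 active means compounds whose normalised, plate-corrected inhibition of enzyme fluorescence in the single-dose primary screen is 50% or more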;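 further: 0% = DMSO with enzyme and 100% = substrate without enzyme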
rCAG binder: molecules binding r(CAG) RNA repeats. AID 651821. inhibition, % at 3 µM. hit rate 1.3% among 370,000. r(CAG) RNA repeat, TO-PRO-1 dye displacement fluorescence;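 active means inhibition above the plate cutoff, the mean of all test compounds on that plate plus 3 SD, cut at about 35% in these data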;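 further: 0% = DMSO alone and 100% = 100 µM mitoxantrone as full dye displacement; higher means more dye released from RNA so lower well fluorescence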
NR3A LBD binder: NR3A (human) ligand-binding domain modulation; NR3A LBD differential scanning fluorimetry, Tm shift; 0% = protein alone, 100% = glycine-bound protein; Tm shift relative to glycine control, % at 25 µM; hit rate 2.5% among 340,000; AID 1259313;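 active means melting temperature shift of at least 10% of the positive control shift, at one fixed dose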
Myeloid diff 2: myeloid differentiation induction. calls only at 10 µM. hit rate 1% among 360,000. AID 624256. ER-HoxA9 myeloid progenitors, lysozyme-GFP differentiation, flow cytometry;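 active means normalized GFP-positive differentiation at or above the plate's own cutoff, the solvent-only control mean plus 3 SD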;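 further: cells exposed to compound for four days before flow analysis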
Myeloid diff CP1: promotes myeloid progenitor differentiation; shares compounds with Myeloid diff 2; ER-HoxA9 myeloid progenitors, GFP/Mac1 double-positive flow; calls only; hit rate 2% among 2,300;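 active means share of green or green-and-red cells above 9 and 9% in run 1 or 4 and 3% in run 2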
GFP autofluor: compound fluorescence in myeloid differentiation counter-screen; shares compounds with Myeloid diff 2; ER-HoxA9 myeloid progenitors, no estrogen, GFP autofluorescence flow cytometry; vehicle wells 0%, positive control 100%; fluorescence response, % (no concentration beside the values); hit rate 7.4% among 2,300;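 active means over 5% cells positive for green fluorescent reporter, or over 2% positive for both it and APC stain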;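 further: range taken on the double positive population between DMSO and positive control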
Numbers without * were called inactive; i = inactive; ? = inconclusive; · = no result shown; + = active, no number. An excerpt weighted towards active compounds, which were near 5.7% of everything screened.

SMILES | MPTP inh | FAS TE block | rCAG binder | NR3A LBD binder | Myeloid diff 2 | Myeloid diff CP1 | GFP autofluor
Cn1c(=N)n(CC(=O)C(C)(C)C)c2ccccc21 | 2 | 1 | -6 | 0 | i | i | 1
C[C@@]12C(=O)N(c3cccc(Cl)c3)C(=O)N1[C@H](c1ccc(Cl)cc1)[C@@H]1C(=O)N(C3CCCCC3)C(=O)[C@@H]12 | 0 | 59* | 13 | 9 | + | i | 1
CCOC(=O)c1c(C)c(C(=O)NCc2cccs2)c(C)n1C | 0 | -5 | -5 | 5 | i | i | 0
O=[N+]([O-])c1cc([N+](=O)[O-])c2nonc2c1Nc1ccc(O)cc1 | 7 | -4 | 8 | -1 | i | · | ·
CCOC(=O)N1CCN(C(=O)CNC(=O)c2nn(-c3ccc(OC)c(OC)c3)c(=O)c3ccccc23)CC1 | -2 | -7 | 1 | 0 | i | · | ·
O=C(CCNC(=O)c1ccc(Br)cc1)NC1CCCc2ccccc21 (centres undefined) | 0 | 8 | -5 | 1 | + | + | 0
CC(=O)c1cccc(NC(=O)/C=C/c2ccc(S(=O)(=O)N3CCOCC3)cc2)c1 | -2 | 1 | 6 | 5 | i | · | ·
Cc1cc2nc(/N=C(\N)NC(=O)C(C)C)nc(C)c2cc1C | 21 | -9 | 22 | 5 | i | i | 0
NC(=S)Nc1ccc2cn[nH]c2c1 | -1 | -10 | -1 | -2 | i | · | ·
C[C@H](CO)N1C[C@H](C)[C@@H](CN(C)C(=O)c2ccncc2)OCc2cn(nn2)CCCC1=O | · | · | 0 | · | · | · | ·
CN1C(=O)C[C@@](C#N)(C(=O)NCCc2ccccc2)[C@H]1c1ccccc1 | · | · | -1 | · | · | · | ·
CC(=O)c1ccc(N2CCN(C(=O)c3ccc4c(=O)[nH]c5c(C(=O)NC6CCCC6)sc(=S)n5c4c3)CC2)cc1 | · | · | 28 | · | · | · | ·
COc1ccc(-c2nnc(SCC(=O)Nc3cc(C)on3)n2C)cc1OC | 0 | -8 | -4 | -3 | + | i | 0
CCOc1ccc(N2C(=O)CC(N(C)Cc3ccccc3)C2=O)cc1 (centres undefined) | 0 | -4 | -4 | 0 | i | · | ·
COC(=O)C[C@@H]1CC[C@H]2[C@H](COc3ccc(NC(=O)Nc4cccc(C#N)c4)cc3C(=O)N2C)O1 | · | · | 3 | · | · | · | ·
Cn1c(C(=O)NCCCN2CCN(c3ccc(F)cc3)CC2)cc2c(=O)n(C)c3ccccc3c21 | 0 | 3 | 3 | -1 | ? | · | ·
CCOC(=O)[C@]12CCCC=C1N(Cc1ccc(OC)cc1)C(=O)[C@@H]2CC(=O)NCCCCc1ccccc1 | · | · | 4 | · | · | · | ·
O=C(Cc1ccccc1)N/N=C/c1ccc([N+](=O)[O-])s1 | -27 | -4 | 3 | -2 | + | i | 3
CCCCCCCCN1C(=O)[C@@H](CC(=O)N2CCCC2)C[C@@]2(C(=O)OC)C1=C[C@H](C(C)C)O[C@@H]2C1CC1 | · | · | 5 | · | · | · | ·
O=C(Nc1ccccc1)c1ccc2nc(-c3ccco3)c(-c3ccco3)nc2c1 | 2 | 17 | 74* | -19 | i | i | 0
COc1ccc(-c2cc3ccccc3n2CC(O)CN2CCC(C)CC2)cc1 (centres undefined) | 0 | -20 | 5 | 2 | i | i | 0
CC1=Nc2ccccc2/C1=C/c1sc(=N)n(-c2nccs2)c1O | 0 | 0 | · | 2 | i | i | 47*
CCOC(=O)/C=C1\SCC(=O)N1CC(=O)NC12CC3CC(CC(C3)C1)C2 | 1 | 5 | -4 | 1 | + | i | 0
Cn1c(=O)oc2cc(NC(=O)CCl)ccc21 | 2 | -2 | -1 | 0 | i | i | 0
Cc1ccc(OCCn2c(SCCO)nc3c(N)ncnc32)cc1 | 1 | 2 | 2 | 0 | i | · | ·
SMILES | MPTP inh | FAS TE block | rCAG binder | NR3A LBD binder | Myeloid diff 2 | Myeloid diff CP1 | GFP autofluor
COc1ccc(/C=C\C(=O)c2c(O)ccc3c(C)cc(=O)oc23)cc1OC | 0 | 1 | 19 | 14* | i | i | 0
CCCCOc1cccc(C2C(C(=O)c3ccc(C)o3)=C(O)C(=O)N2c2nnc(C)s2)c1 (centres undefined) | -2 | -10 | 15 | 1 | + | i | 2
Cn1c(=O)c2c(SCC(=O)c3ccccc3)nc(C3CC3)nc2n(C)c1=O | 4 | 16 | · | -4 | i | i | 0
Cc1ccc(S(=O)(=O)CCSc2n[nH]c(=O)n2-c2ccccc2)cc1 | 2 | -1 | -3 | 0 | i | i | 0
Cc1ccc(CC(=O)Nc2ccc(S(=O)(=O)Nc3nccc(C)n3)cc2)cc1 | -1 | -4 | 2 | -1 | i | i | 1
COC(=O)C1CCCN(C(=O)C2CCN(S(=O)(=O)c3cccs3)CC2)C1 (centres undefined) | · | · | 3 | · | · | · | ·
Cc1ccc(Cn2nnc(C(=O)Nc3cc(C)ccc3C)c2N)cc1 | 6 | 15 | 1 | -16 | i | · | ·
S=C(Nc1ccc(Cl)c(Cl)c1)N1CCCC1 | 0 | 2 | -2 | -2 | i | · | ·
Cc1ccc(CN2CC=CS2(=O)=O)cc1 | · | · | 3 | · | · | · | ·
CCOC(=O)/C(=C/C=C1\Sc2ccccc2N1CC)C(C)=O | 2 | -47 | · | 0 | i | i | 0
CC1(C)Cn2c(nnc2-c2cccc(O)c2)S1 | -3 | -3 | 2 | -2 | + | i | 0
COC(=O)c1cc(-c2c(-c3cc(OC)c(OC)c(OC)c3)noc2C)cc([N+](=O)[O-])c1 | 0 | 6 | -4 | 0 | i | i | 0
COCc1cc(CN2CCCC2)c(O)c2ncccc12 | -4 | -7 | 5 | 0 | i | · | ·
O=C(NCc1nnnn1-c1ccc(F)cc1)c1ccc2ccccc2c1 | 0 | -4 | 2 | · | i | · | ·
Cc1ccc(SCc2nc3ccccc3n2CC(=O)Nc2ccccc2)cc1 | 10 | 16 | 5 | 0 | i | · | ·
CCCS(=O)(=O)NC(=O)C1(C)CCN(C(=O)c2cccc(C(F)(F)F)c2)C1 (centres undefined) | -1 | -8 | 2 | · | + | i | 0
Cc1ccc(-c2nc3ccccc3s2)cc1NC(=S)NC(=O)/C=C/c1ccco1 | -2 | 4 | 13 | -2 | i | · | ·
CC[C@@]1(C(=O)OC)N[C@H](CN(C)C(=O)COC)[C@@H]2C(=O)N(Cc3ccccc3)C(=O)[C@@H]21 | -1 | -6 | 1 | -2 | + | i | 7.3*
COc1ccc(C(=O)C[n+]2ccc3c(c2)nnn3-c2ccccc2)cc1 | 5 | 0 | 8 | -2 | + | i | 0
Cc1cc(C)c(C)c(S(=O)(=O)N2CCC(C(=O)Nc3ccc(S(=O)(=O)N4CCOCC4)cc3)CC2)c1C | 5 | 39 | 11 | 19* | i | i | 0
